This note sets out measurements from ChEMBL document CHEMBL3988442, “University of Dundee, Small-Polar-MMV Screening Library” (2021).

Holding throughout (design): scale not given: direction of the effect not stated beside the values
Assay [1] has as its target Protein translocase subunit SecA (Escherichia coli (strain K12)) (UniProt P10408). As to the kind of experiment: Assay to Identify E. coli SecA ATPase Inhibitors. The settings on record: 30 µM. It counts as functional.
For assay [2], the target named is T1, Ubiquitin-activating enzyme e1, putative (Leishmania donovani (strain BPK282A1)) (UniProt E9BSI1).
T1 sequence (whole entry): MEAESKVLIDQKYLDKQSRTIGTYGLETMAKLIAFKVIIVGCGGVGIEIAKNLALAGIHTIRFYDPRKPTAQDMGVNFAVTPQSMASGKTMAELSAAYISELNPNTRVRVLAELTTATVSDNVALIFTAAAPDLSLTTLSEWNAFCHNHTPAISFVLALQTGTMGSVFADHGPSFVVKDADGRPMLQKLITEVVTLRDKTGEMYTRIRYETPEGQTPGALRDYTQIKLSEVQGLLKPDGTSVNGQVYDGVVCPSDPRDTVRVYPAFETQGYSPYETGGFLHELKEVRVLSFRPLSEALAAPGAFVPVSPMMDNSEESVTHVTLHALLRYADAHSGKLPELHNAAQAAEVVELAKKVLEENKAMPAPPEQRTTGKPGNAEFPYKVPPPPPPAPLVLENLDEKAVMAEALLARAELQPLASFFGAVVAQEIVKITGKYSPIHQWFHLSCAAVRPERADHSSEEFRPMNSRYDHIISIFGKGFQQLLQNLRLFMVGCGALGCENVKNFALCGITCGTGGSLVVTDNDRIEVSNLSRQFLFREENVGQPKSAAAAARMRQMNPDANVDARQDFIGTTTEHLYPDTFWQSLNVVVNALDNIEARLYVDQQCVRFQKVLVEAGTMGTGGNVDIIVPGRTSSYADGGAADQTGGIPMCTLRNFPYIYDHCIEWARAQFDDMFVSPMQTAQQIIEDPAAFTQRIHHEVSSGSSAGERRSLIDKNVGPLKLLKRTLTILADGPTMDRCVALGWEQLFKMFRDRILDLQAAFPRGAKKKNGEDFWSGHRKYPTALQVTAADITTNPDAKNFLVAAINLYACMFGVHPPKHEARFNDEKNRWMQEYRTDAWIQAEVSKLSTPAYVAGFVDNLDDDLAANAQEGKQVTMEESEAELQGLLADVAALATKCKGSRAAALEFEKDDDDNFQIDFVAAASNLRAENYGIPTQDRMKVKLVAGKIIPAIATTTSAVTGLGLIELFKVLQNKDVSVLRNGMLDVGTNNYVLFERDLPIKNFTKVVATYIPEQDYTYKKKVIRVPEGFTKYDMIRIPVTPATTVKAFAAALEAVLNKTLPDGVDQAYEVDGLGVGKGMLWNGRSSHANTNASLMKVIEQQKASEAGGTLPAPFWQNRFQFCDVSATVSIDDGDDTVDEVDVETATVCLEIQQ
The assay is described as follows: Leishmania donovani Ubiquitin Activating Enzyme (LdE1). The settings on record: 30 µM. It counts as functional.

Assay [3] addresses AMP-activated protein kinase, AMPK (Homo sapiens) (UniProt P54646+O43741+P54619+Q9UGJ0+Q9Y478+Q13131+Q9UGI9). As to the kind of experiment: AMP-dependent Kinase enzyme assay. An in vitro enzyme assay that detects ADP turnover that is directly proportional to AMPK activity. This uses naive AMPK that is activated during the assay with MK-8722. It counts as functional. Particulars: 30 µM.

In assay [4] the target is Sialic acid-binding Ig-like lectin 9 (Homo sapiens) (UniProt Q9Y336). As to the kind of experiment: Hs-Siglec9 ALPHAscreen SOP 20170721. Particulars: 10 µM.
Sequence of Sialic acid-binding Ig-like lectin 9 (Homo sapiens) (Q9Y336 whole entry): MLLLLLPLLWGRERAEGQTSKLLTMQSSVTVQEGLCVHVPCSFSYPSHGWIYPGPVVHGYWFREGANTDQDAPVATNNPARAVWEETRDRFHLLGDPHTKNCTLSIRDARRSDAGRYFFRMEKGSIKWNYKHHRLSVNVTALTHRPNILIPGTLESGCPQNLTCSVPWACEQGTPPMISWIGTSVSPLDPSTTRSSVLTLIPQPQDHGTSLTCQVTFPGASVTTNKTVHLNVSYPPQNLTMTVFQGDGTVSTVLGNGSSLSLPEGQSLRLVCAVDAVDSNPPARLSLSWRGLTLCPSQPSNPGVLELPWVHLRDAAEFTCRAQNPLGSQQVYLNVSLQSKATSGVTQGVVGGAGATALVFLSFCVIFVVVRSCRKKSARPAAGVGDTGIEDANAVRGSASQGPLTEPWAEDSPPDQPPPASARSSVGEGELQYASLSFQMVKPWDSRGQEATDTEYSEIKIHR
Another assay deals with Trypanosoma cruzi. As to the kind of experiment: Trypanosoma cruzi phosphomannomutase and mannose-1-phosphate guanylyltransferase assay. It counts as functional. The settings on record: 10 µM.
The target of assay [5] is T2, Arginase-2, mitochondrial (Homo sapiens) (UniProt P78540).
T2 sequence (whole entry): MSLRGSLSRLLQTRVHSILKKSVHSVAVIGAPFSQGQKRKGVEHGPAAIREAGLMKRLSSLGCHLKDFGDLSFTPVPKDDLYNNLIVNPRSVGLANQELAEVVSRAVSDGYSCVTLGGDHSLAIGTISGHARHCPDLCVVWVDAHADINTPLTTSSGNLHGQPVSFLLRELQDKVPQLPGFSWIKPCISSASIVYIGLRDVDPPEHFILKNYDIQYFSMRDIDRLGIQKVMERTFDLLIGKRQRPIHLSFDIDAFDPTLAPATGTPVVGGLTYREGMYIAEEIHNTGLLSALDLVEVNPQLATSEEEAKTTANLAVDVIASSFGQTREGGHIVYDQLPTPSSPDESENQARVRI
The assay is described as follows: in vitro enzyme assay to detect the production of urea directly proportional to the activity of Arginase II. Note: in the data most compounds retested in dose-response had high values. It counts as functional. The settings on record: 33.3 µM.

Assay [6] concerns the target T3, Proteasome subunit beta (Trypanosoma cruzi) (UniProt O96673).
T3 sequence (whole entry): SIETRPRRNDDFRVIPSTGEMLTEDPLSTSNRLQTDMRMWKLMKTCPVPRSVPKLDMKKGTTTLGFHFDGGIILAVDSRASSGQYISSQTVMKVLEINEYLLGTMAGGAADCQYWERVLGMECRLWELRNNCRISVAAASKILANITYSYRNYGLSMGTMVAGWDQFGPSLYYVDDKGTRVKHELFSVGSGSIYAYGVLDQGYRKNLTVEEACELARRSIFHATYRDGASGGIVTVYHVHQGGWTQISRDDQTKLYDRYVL
As to the kind of experiment: Trypanosoma cruzi proteasome chymotrypsin-like activity (TcProtChymo) assay. Note: in the data most compounds retested in dose-response had high values. It counts as functional. The settings on record: 9.37 µM.

For the next assay, the species on record is Homo sapiens. As to the kind of experiment: To identify inhibition of the IFN signalling (Jak-Stat) pathway via expression of an eGFP reporter gene under the control of an IFN-stimulated response element (ISRE) containing MxA promoter. It counts as functional. Particulars: 30 µM. Background: A reporter such as luciferase makes a cellular process visible.

Assay [7] addresses T4, Tyrosyl-tRNA synthetase, putative (Trypanosoma cruzi (strain CL Brener)) (UniProt Q4DSP6).
T4 sequence (whole entry): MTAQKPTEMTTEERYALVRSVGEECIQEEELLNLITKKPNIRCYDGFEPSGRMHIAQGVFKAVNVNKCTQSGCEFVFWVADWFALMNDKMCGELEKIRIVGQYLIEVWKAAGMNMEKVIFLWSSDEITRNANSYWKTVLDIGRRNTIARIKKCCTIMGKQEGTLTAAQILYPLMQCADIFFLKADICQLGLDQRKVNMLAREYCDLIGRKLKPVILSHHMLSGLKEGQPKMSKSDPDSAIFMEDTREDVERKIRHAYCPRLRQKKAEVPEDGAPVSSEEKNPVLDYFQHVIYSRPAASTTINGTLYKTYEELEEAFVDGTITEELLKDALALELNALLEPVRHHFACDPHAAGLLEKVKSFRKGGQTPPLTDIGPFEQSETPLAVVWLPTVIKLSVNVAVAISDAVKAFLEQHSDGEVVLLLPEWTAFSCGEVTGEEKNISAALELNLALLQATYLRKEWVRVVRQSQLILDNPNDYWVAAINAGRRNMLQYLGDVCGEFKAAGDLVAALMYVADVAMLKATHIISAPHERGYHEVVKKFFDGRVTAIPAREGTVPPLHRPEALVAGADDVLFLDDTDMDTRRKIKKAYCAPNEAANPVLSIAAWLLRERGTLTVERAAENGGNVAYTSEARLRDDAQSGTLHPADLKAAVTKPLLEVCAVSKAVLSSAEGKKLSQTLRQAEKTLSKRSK
As to the kind of experiment: Trypanosoma cruzi tyrosyl tRNA synthetase (TcYRS) _High Tyrosine SOP. Note: in the data most compounds retested in dose-response had high values. It counts as functional. Particulars: 30 µM.

Assay [8] concerns the target T4, Tyrosyl-tRNA synthetase, putative (Trypanosoma cruzi (strain CL Brener)). The assay is described as follows: Trypanosoma cruzi tyrosyl tRNA synthetase (TcYRS) SOP. It counts as functional. The settings on record: 30 µM.
Assay [9] concerns the target Chromo domain-containing protein 1 (Saccharomyces cerevisiae (strain ATCC 204508 / S288c) (Baker's yeast)) (UniProt P32657). As to the kind of experiment: ScCHD-1 Enzyme Inhibition Assay. Note: in the data most compounds retested in dose-response had high values. It counts as functional. Particulars: 30 µM.

For some of these results: Results with a measured potency or affinity are listed apart.

Sequence of Protein translocase subunit SecA (Escherichia coli (strain K12)) (P10408 whole entry): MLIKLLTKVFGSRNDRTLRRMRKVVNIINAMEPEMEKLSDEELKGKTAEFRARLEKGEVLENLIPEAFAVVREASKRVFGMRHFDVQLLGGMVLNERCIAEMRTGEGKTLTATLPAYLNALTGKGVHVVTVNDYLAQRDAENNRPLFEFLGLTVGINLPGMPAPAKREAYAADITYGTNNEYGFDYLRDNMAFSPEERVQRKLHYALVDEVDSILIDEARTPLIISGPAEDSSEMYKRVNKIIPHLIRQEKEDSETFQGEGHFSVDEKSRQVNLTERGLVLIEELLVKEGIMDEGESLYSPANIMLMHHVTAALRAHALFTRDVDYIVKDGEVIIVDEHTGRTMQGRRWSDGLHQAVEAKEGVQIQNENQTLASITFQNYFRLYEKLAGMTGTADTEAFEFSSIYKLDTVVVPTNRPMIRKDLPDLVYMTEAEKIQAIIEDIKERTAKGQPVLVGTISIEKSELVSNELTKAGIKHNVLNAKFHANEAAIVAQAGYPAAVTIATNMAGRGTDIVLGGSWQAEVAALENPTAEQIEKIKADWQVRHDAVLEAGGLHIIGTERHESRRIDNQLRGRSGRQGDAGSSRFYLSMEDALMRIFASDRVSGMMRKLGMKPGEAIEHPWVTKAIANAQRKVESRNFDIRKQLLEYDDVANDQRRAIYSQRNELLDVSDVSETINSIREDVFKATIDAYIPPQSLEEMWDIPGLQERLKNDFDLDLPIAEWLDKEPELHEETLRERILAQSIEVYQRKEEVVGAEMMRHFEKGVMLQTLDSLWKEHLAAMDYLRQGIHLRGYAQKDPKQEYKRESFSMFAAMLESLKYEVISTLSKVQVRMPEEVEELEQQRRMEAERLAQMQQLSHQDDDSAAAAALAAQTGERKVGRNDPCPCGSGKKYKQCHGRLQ
Sequence of Chromo domain-containing protein 1 (Saccharomyces cerevisiae (strain ATCC 204508 / S288c) (Baker's yeast)) (P32657 whole entry, the tested form may be a part): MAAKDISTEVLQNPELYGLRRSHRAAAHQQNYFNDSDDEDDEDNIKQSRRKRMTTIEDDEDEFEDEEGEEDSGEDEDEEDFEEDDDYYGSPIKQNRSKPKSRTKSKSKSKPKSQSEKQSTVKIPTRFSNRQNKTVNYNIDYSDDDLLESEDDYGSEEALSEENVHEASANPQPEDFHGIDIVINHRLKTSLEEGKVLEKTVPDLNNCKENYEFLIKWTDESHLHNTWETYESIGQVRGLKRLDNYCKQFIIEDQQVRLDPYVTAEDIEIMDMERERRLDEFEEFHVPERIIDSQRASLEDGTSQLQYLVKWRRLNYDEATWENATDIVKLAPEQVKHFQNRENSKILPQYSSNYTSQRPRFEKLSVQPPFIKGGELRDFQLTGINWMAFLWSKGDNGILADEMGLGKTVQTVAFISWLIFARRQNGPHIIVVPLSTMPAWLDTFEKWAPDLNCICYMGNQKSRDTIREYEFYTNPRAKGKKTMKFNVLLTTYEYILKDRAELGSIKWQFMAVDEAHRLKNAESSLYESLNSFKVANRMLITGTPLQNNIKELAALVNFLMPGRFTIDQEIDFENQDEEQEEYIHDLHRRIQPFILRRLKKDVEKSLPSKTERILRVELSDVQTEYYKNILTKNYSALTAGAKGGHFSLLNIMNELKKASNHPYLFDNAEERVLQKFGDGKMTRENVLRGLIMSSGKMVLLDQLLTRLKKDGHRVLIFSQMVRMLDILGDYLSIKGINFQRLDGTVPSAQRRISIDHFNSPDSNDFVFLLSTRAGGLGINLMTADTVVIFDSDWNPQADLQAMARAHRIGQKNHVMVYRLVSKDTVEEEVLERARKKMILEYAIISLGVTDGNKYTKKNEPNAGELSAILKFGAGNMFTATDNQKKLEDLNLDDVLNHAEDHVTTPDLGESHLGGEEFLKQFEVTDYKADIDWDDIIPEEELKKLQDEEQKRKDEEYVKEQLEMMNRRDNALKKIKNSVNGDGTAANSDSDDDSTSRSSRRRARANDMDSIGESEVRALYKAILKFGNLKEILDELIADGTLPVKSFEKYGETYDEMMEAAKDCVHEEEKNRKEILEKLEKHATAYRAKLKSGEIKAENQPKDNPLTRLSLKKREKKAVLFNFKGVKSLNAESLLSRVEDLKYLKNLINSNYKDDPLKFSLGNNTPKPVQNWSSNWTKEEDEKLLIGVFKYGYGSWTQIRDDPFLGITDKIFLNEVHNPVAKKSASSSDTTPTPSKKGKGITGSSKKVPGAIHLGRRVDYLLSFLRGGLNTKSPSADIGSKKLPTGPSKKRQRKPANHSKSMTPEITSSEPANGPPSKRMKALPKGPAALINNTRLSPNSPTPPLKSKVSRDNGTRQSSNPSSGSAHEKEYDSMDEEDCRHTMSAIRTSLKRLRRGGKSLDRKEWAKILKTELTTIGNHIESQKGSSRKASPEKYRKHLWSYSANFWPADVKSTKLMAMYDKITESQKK

Turning to `CC(C)c1nc(CCNC(=O)NCc2ccnc(N(C)C)c2)cs1`, the Percent Effect was -3.48% in assay [1]; 6.33% in [2]; 8.79% in [3]; 4.61% in [4]; -0.103% with Trypanosoma cruzi; 5.81% in assay [5]. Further, the Percent Effect in assay [6] was 9.43%; in the assay filed under Homo sapiens, 12.5%; in [7], 1.04%; in assay [8], 5.06%; in assay [9] it was -13%.

With `O=C(Cc1ccc2c(c1)CCO2)N1CCCCC1Cn1cccn1` (stereo unspecified), the Percent Effect in assay [1] is -5.85%; in assay [2], 10.5%; in assay [3] it was 0.878%; in [4], 4.66%; with Trypanosoma cruzi, 2.24%; in assay [5], -5.92%. In addition, the Percent Effect in [6] is 7.19%; in the assay listed under Homo sapiens it was 7.18%; in [7] it was 5.32%; in assay [8], 7.79%; in assay [9], -7.71%.

On to `Cc1cccc(OCCNC(=O)CN2CCCC2Cn2cccn2)c1` (stereo unspecified), for which the Percent Effect was -2.54% in assay [1]; -5.26% in [2]; -4.16% in assay [3]; 6.34% in assay [4]; 4.95% with Trypanosoma cruzi; -4.32% in assay [5]. Moreover, the Percent Effect is -0.931% in [6]; -9.42% in the assay filed under Homo sapiens; 5.42% in assay [7]; 11.1% in assay [8]; -3.56% in assay [9].

Turning to `Cc1nc(C)n(CC2CCCN2CC(=O)Nc2ccnn2C(C)C)n1` (stereo unspecified), the Percent Effect is 3.15% in [1]; 18.4% in assay [2]; 16% in [3]; -8.63% in [4]; -8.31% with Trypanosoma cruzi; 2.16% in assay [5]. For the same molecule, the Percent Effect in [6] was 14%; in the assay filed under Homo sapiens, 1.93%; in [7] it was 5.42%; in [8], 16.1%; in assay [9], -6.21%.

For `N#CCCN(C(=O)CN1CCCC1Cc1ccccc1)c1ccccc1` (stereo unspecified), the Percent Effect was -5.2% in [1]; 2.7% in assay [2]; -1.32% in assay [3]; 26.1% in assay [4]; 4.1% with Trypanosoma cruzi; 10.8% in [5]. Also, the Percent Effect in assay [6] was 5.33%; in the assay filed under Homo sapiens it was 0.149%; in assay [7], 11.9%; in assay [8] it was 13.4%; in assay [9], -6.86%.

On to `CN(C)CC1CSCCCN1C(=O)c1ccc(C(C)(C)C)cc1` (stereo unspecified), for which the Percent Effect was 2.6% in assay [1]; 2.6% in assay [2]; 2.24% in [3]; 1.48% in assay [4]; -5.23% in the assay with Trypanosoma cruzi; 7.1% in assay [5]. Also, the Percent Effect in [6] was 1.39%; in the assay listed under Homo sapiens it was 1.95%; in [7] it was 6.35%; in [8] it was 16.7%; in assay [9] it was -4.54%.

As to `Cc1cnc(CN(C)CC2CCCN2c2cccnn2)cn1` (stereo unspecified), the Percent Effect is 1.21% in [1]; 15.6% in assay [2]; -9.07% in [3]; -13.5% in assay [4]; 1.27% in the assay on Trypanosoma cruzi; -5.26% in assay [5]. The Percent Effect in assay [6] was 17.1%; in the assay filed under Homo sapiens, 4.87%; in assay [7], 6.67%; in [8], 25.9%; in [9] it was -25.4%.

In the case of `CN1C(=O)C[C@@H]2[C@@H]1CCN2S(=O)(=O)Cc1ccccc1`, the Percent Effect in assay [1] was 2.57%; in [2] it was 2.74%; in assay [3], 4.04%; in assay [4] it was 13.8%; with Trypanosoma cruzi, -0.595%; in [5], 2%. In addition, the Percent Effect in assay [6] was found to be 2.83%; in the assay filed under Homo sapiens it was 1.27%; in [7], 3.12%; in assay [8], 3.7%; in assay [9], 6.94%.

In the case of `Cc1cnn(CC(C)NCc2nc(-c3cccnc3)no2)c1` (stereo unspecified), the Percent Effect in [1] is -6.08%; in [2], -1.39%; in assay [3] it was -14%; in assay [4], 7.77%; in the assay with Trypanosoma cruzi it was -4.76%; in assay [5] it was -1.32%. The Percent Effect was 13% in assay [6]; -8.09% in the assay listed under Homo sapiens; 7.37% in assay [7]; 5.13% in assay [8]; -1.42% in [9].

With `Cn1cnc2c1CCN(Cc1nc(COc3ccc(F)cc3)no1)C2`, the Percent Effect in assay [1] is -9.01%; in assay [2], 7.89%; in assay [3] it was 3.1%; in assay [4], 1.46%; in the assay on Trypanosoma cruzi, -5.7%; in [5] it was 1.44%. In addition, the Percent Effect is 7.19% in [6]; 10.3% in the assay filed under Homo sapiens; 0.493% in assay [7]; -6.17% in assay [8]; -0.821% in [9].

With `O=C(CCc1cc(O)no1)N1CCCC(COc2ccc(F)cc2)C1` (stereo unspecified), the Percent Effect was -4.75% in [1]; 20.8% in [2]; -16.4% in [3]; 26.7% in assay [4]; 3.6% with Trypanosoma cruzi; 0.442% in assay [5]. For the same molecule, the Percent Effect is 14% in [6]; -9.73% in the assay listed under Homo sapiens; 5.26% in [7]; 10.3% in assay [8]; -11.2% in [9].
